# PubChem BioAssay (Tox21)
# Where “and” joins values, the source holds several entries; their conditions need not be identical. Equal values may be shown once. Results filed as inconclusive are left out. Where a call stands in place of a potency, no number is given. Some structures have more than one record in an assay (separate samples or runs), and their calls can disagree. Calls of active or inactive are those of the source. Unless noted, calls come from the whole dose curve; as a rule, active = well fitted curve in the direction sought with a large enough effect in the repeat runs; inconclusive = weak or mixed curves; inactive = no such curve, though single readings can be large; an effect the other way counts as inactive or inconclusive.
# Assays:
# [1] = qHTS assay to identify small molecule antagonists of the sonic hedgehog signaling (Shh) pathway (AID 1259369; calls by dose curve; note: nearly all actives have a fitted effect of over 45% in size; note: potency is the fitted concentration of half-maximal effect)
# How it was run: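 NIH/3T3-derived 3T3Gli1-Luc cells with stably integrated Gli1-Luc reporter were preincubated 4hr at 37 C, then given compounds in DMSO plus Shh conditioned medium and incubated 24hr. Firefly luciferase luminescence read after 30min reagent at room temperature.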
# [2] = molecular target: Estrogen receptor beta (Homo sapiens) (UniProt Q92731); experiment: qHTS assay to identify small molecule agonists of the estrogen receptor beta (ER-beta) signaling pathway (AID 1259377; active = well fitted activation curve with a large enough effect in the signal ratio in the repeat runs, not every such curve was filed as active; the % refers to the signal ratio)
# Sequence of Estrogen receptor beta (Homo sapiens) (Q92731 whole entry, looked up): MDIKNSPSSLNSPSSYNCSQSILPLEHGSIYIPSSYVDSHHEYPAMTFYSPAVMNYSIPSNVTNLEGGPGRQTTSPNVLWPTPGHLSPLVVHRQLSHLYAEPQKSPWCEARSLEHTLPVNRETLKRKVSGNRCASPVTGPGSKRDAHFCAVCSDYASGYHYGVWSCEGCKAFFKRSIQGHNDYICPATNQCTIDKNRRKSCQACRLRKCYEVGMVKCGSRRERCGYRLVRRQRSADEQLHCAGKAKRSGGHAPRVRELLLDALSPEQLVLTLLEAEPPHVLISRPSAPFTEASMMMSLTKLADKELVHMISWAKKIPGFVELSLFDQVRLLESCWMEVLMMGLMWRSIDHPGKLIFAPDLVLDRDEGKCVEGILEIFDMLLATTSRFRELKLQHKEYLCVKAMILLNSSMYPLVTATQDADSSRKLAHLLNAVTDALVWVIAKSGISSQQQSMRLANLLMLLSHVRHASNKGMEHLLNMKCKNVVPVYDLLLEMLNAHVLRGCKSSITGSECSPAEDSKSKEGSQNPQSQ
# How it was run: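 Beta-lactamase reporter readout: fluorescence of LiveBLAzer B/G FRET substrate after 2 h at room temperature, following 16 h compound treatment of ER-beta-UAS-bla HEK293T cells at 37C in 2% charcoal-stripped FBS medium.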
# [3] = molecular target: Estrogen receptor beta (Homo sapiens) (UniProt Q92731); experiment: qHTS assay to identify small molecule antagonists of the estrogen receptor beta (ER-beta) signaling pathway (AID 1259378; active = well fitted inhibition curve with a large enough effect in the signal ratio in the repeat runs, not every such curve was filed as active; the % refers to the signal ratio)
# How it was run: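 ER-beta-UAS-bla HEK293T cells in 2% charcoal-stripped FBS medium treated with compound plus 1nM final 17-beta-estradiol for 16 hr at 37C. Beta-lactamase reporter read by FRET substrate fluorescence after 2 hours at room temperature.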
# [4] = qHTS assay to identify small molecule agonists of the estrogen receptor beta (ER-beta) signaling pathway - cell viability counter screen (AID 1259380); note: nearly all actives have a fitted effect of over 30% in size
# How it was run: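 ER-beta-UAS-bla HEK293T cells in medium with 2% charcoal-stripped FBS were preincubated 6 hr at 37C, dosed with compound in DMSO for 16 hr, then after the bla read, CellTiter-Glo was added for 30 min at room temperature; luminescence recorded.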
# [5] = qHTS assay to identify small molecule antagonists of the estrogen receptor beta (ER-beta) signaling pathway - cell viability counter screen (AID 1259382); note: series mostly up to about 92 µM; nearly all actives have a fitted effect of over 55% in size
# How it was run: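 ER-beta-UAS-bla HEK293T cells (2,000/well, 2% charcoal-stripped FBS) were pre-incubated 6 hr at 37C, then given compound plus 1nM final 17-beta-estradiol for 16 hr. Viability was read in the same wells by CellTiter-Glo luminescence after 30 min at room temperature.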
# [6] = qHTS assay to identify small molecule agonists or antagonists of the thyroid stimulating hormone receptor (TSHR) signaling pathway - wild type cell line counter screen (AID 1259384; calls by dose curve)
# How it was run: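 Wild-type Hek293 cells, 800/well, 18 h at 37C, then compound with Ro20-1724 for 30 min RT. cAMP by HTRF (cAMP-d2/anti-cAMP cryptate), 1 h RT, fluorescence read. 15 concentrations, triplicates.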
# [7] = molecular target: Thyrotropin receptor (Homo sapiens) (UniProt P16473); experiment: qHTS assay to identify small molecule antagonists of the thyroid stimulating hormone receptor (TSHR) signaling pathway (AID 1259385; calls by dose curve; note: nearly all actives have a fitted effect of over 20% in size)
# Sequence of Thyrotropin receptor (Homo sapiens) (P16473 whole entry, looked up): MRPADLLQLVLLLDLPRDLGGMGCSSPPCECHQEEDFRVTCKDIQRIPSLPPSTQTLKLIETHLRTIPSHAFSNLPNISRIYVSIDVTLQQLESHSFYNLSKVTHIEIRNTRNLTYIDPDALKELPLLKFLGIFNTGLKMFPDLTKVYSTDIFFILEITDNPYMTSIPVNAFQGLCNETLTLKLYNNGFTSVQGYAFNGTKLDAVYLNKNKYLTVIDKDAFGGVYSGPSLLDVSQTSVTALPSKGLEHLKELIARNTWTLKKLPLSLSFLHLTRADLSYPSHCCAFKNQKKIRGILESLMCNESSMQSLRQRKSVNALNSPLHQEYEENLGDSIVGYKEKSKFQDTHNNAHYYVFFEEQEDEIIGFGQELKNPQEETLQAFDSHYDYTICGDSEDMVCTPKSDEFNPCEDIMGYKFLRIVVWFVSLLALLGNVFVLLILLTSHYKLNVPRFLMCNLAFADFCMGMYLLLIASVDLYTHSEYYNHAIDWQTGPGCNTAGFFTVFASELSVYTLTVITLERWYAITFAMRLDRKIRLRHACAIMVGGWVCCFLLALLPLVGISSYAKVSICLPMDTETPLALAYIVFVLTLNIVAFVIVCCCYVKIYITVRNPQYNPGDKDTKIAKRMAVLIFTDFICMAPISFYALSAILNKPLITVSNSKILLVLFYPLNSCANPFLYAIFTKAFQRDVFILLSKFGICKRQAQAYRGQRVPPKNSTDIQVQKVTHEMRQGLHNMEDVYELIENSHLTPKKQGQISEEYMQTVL
# How it was run: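 TSHR-HEK293 cells (800/well) plated 18 h, then compounds with Ro20-1724 and TSH at 1.5 ng/mL final, 30 min at room temperature. cAMP quantified by HTRF (cAMP-d2/anti-cAMP-cryptate, 1 h); 15 concentrations in triplicate.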
# [8] = qHTS assay to identify small molecule agonists of the estrogen receptor alpha (ER-alpha) signaling pathway in the presence of an antagonist - cell viability counter screen (AID 1259386);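 note: series mostly up to about 92 µM; cells exposed to compounds for 22 h at 37 °C before the viability read; nearly all actives have a fitted effect of over 30% in size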
# How it was run: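 VM7Luc4E2 cells (endogenous full-length ER-alpha, 4×ERE-luciferase) were held 5 days in phenol red-free medium with 10% charcoal-stripped FBS, plated, then given 10.0nM ICI-182,780 and compounds at 15 concentrations for 22hr at 37C; viability read by CellTiter-Fluor fluorescence.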
# [9] = molecular target: Progesterone receptor (Homo sapiens) (UniProt P06401); experiment: qHTS assay to identify small molecule agonists of the progesterone receptor (PR) signaling pathway (AID 1346784; calls by dose curve; note: nearly all actives have a fitted effect of over 30% in size; note: potency is the fitted concentration of half-maximal effect)
# Sequence of Progesterone receptor (Homo sapiens) (P06401 whole entry, looked up): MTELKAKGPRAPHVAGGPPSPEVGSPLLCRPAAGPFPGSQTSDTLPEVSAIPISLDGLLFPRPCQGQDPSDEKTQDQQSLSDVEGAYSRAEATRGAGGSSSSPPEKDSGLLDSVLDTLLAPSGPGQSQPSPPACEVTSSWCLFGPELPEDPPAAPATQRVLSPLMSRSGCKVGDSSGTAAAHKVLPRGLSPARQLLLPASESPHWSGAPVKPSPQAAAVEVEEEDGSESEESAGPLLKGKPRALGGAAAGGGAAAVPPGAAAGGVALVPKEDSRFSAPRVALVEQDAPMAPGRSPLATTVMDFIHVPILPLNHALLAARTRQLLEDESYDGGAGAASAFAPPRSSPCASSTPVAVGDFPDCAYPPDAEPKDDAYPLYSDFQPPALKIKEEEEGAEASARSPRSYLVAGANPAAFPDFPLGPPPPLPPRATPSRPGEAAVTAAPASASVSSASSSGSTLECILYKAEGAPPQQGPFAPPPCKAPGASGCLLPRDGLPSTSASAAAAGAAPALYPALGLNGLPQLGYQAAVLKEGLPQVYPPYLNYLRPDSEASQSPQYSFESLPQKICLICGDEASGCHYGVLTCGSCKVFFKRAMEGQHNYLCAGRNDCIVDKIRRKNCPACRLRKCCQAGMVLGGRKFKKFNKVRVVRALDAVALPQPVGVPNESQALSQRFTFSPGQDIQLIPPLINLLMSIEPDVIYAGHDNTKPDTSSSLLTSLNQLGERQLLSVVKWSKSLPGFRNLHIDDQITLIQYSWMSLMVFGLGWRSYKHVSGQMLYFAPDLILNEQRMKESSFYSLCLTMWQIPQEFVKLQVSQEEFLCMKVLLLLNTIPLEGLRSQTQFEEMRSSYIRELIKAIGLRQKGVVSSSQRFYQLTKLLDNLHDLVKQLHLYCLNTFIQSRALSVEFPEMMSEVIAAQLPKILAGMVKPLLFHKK
# How it was run: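 HEK 293T PR-UAS-bla reporter cells, 2% charcoal-stripped FBS; 6 hr settle at 37C/5% CO2, compound (DMSO) 16 hr, LiveBLAzer B/G FRET substrate 2 hr RT, fluorescence intensity read.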
# [10] = qHTS assay to identify small molecule antagonists of the progesterone receptor (PR) signaling pathway - cell viability counter screen (AID 1346798); note: series mostly up to about 92 µM; nearly all actives have a fitted effect of over 50% in size
# How it was run: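 Luminescence readout (CellTiter-Glo, 30 min, RT) of viability in PR-UAS-bla HEK293T cells exposed to compound and R5020 agonist for 16 hr at 37C, 5% CO2; run in the same wells as the beta-lactamase reporter read.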
# [11] = qHTS assay to identify small molecule agonists of the progesterone receptor (PR) signaling pathway - cell viability counter screen (AID 1346799; calls by dose curve; note: nearly all actives have a fitted effect of over 45% in size)
# How it was run: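 HEK293T PR-UAS-bla, 3,000 cells/well, 2% charcoal-stripped FBS; 6 h settle, compound 16 h at 37C/5% CO2; LiveBLAzer 2 h RT, then CellTiter-Glo 30 min RT, luminescence read.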
# [12] = qHTS assay to identify small molecule antagonists of the TGF-beta/Smad signaling pathway - cell viability counter screen (AID 1346824); note: nearly all actives have a fitted effect of over 50% in size
# How it was run: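 SBE-bla HEK 293T cells, incubated overnight, then compound plus 0.25 ng/mL TGF-beta1 (stock added) for 5 hr at 37 C. Viability was read in the same wells by CellTiter-Glo luminescence after 30 min at room temperature.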
# [13] = qHTS assay to identify small molecule agonists of the TGF-beta/Smad signaling pathway - cell viability counter screen (AID 1346829); note: top concentration of the series differs between compounds; nearly all actives have a fitted effect of over 45% in size
# How it was run: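 CellTiter-Glo luminescence readout; SBE-bla HEK 293T cells, overnight plating, compound 5 hr at 37 C/5% CO2, then bla substrate 2 hr RT, then CellTiter-Glo 30 min RT.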
# [14] = qHTS assay to identify small molecule agonists of the TGF-beta/Smad signaling pathway (AID 1346859; active = well fitted activation curve with a large enough effect in the signal ratio in the repeat runs, not every such curve was filed as active; the % refers to the signal ratio; note: series mostly up to about 77 µM)
# How it was run: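 Read-out: fluorescence at 460 and 530 nm (405 nm excitation) after a 2 hr room-temperature incubation with beta-lactamase FRET substrate. SBE-bla HEK 293T cells had been treated with test compounds for 5 hr at 37 C.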
# [15] = molecular target: Thyrotropin-releasing hormone receptor (Homo sapiens) (UniProt P34981); experiment: qHTS assay to identify small molecule antagonists of the thyrotropin-releasing hormone receptor (TRHR) signaling pathway (AID 1346877; active = well fitted inhibition curve with a large enough effect in the repeat runs, not every such curve was filed as active; note: series mostly up to about 51 µM)
# Sequence of Thyrotropin-releasing hormone receptor (Homo sapiens) (P34981 whole entry, looked up): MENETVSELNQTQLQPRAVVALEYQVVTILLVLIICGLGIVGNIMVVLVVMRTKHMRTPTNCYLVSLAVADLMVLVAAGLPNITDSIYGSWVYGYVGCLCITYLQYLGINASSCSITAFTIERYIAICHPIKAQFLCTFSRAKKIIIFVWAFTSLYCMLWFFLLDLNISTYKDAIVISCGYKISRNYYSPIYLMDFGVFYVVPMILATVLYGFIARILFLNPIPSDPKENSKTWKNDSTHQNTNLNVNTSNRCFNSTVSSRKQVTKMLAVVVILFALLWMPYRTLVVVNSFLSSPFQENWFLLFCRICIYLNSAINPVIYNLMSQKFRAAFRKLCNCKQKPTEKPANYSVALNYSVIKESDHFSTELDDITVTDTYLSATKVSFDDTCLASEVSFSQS
# How it was run: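 TRHR-expressing HEK293 cells were seeded, cultured 18 h at 37 °C, then loaded with calcium dye for 2 h. Compounds were pre-incubated 5 min at room temperature before 1 nM TRH (final) was added, and kinetic fluorescence was recorded for 3 min.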
# [16] = molecular target: Thyrotropin-releasing hormone receptor (Homo sapiens) (UniProt P34981); experiment: qHTS assay to identify small molecule agonists of the thyrotropin-releasing hormone receptor (TRHR) signaling pathway (AID 1346891; calls by dose curve; note: series mostly up to about 58 µM)
# How it was run: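 HEK293/TRHR cells, 1500 per well, 18 h 37 °C; Ca dye 2 h 37 °C; pin-tool compound addition (agonist mode); kinetic fluorescence 3 min, 1 s reads; 15 concentrations, triplicate.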
# [17] = qHTS assay to identify small molecule agonists of the androgen receptor (AR) signaling pathway in the presence of an antagonist - cell viability counter screen (AID 1259379); note: series mostly up to about 92 µM; nearly all actives have a fitted effect of over 25% in size
# How it was run: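 MDA-kb2 human breast carcinoma cells (stable MMTV-luciferase, AR/GR responsive) were seeded 3,000 cells/well, pre-incubated 5 hr at 37C without CO2, then given 3.0uM nilutamide and compounds at 15 concentrations for 16 hr. Viability was read by CellTiter-Fluor fluorescence.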
# [18] = molecular target: Estrogen receptor (Homo sapiens) (UniProt P03372); experiment: qHTS assay to identify small molecule agonists of the estrogen receptor alpha (ER-alpha) signaling pathway in the presence of an antagonist (AID 1259383; calls by dose curve; note: top concentration of the series differs between compounds; nearly all actives have a fitted effect of over 15% in size)
# Sequence of Estrogen receptor (Homo sapiens) (P03372 whole entry, looked up): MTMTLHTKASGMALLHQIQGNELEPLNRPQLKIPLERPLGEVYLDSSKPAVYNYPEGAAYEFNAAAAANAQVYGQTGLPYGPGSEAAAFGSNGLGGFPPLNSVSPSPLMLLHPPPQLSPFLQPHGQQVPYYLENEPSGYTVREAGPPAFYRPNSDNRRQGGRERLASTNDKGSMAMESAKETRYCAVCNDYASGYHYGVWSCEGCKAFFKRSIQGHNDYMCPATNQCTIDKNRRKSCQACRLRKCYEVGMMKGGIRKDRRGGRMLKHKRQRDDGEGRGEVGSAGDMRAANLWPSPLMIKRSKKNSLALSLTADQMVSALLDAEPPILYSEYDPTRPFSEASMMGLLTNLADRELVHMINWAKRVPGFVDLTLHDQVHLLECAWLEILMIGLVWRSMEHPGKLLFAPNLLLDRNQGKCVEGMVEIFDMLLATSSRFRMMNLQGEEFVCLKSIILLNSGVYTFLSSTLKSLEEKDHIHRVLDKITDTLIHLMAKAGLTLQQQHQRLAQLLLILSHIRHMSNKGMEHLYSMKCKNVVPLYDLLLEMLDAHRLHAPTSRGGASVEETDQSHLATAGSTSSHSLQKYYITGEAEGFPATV
# How it was run: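 VM7Luc4E2 cells (endogenous full-length ER-alpha, 4×ERE-luciferase) were precultured 5 days in phenol red-free medium with 10% charcoal-stripped FBS, given 10.0nM ICI-182,780 (final), then treated with compounds at 15 concentrations for 22hr at 37C; luminescence read with ONE-Glo.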
# [19] = molecular target: Progesterone receptor (Homo sapiens) (UniProt P06401); experiment: qHTS assay to identify small molecule antagonists of the progesterone receptor (PR) signaling pathway (AID 1346795; active = well fitted inhibition curve with a large enough effect in the signal ratio in the repeat runs, not every such curve was filed as active; the % refers to the signal ratio)
# How it was run: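 Beta-lactamase reporter, HEK293T PR-UAS-bla line; 2% charcoal-stripped FBS; 6 hr pre-incubation, 37C/5% CO2. Compound + R5020 1 nM final, 16 hr. LiveBLAzer B/G FRET substrate, 2 hr RT; fluorescence intensity read.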
# [20] = molecular target: Androgen receptor (Homo sapiens) (UniProt P10275); experiment: qHTS assay to identify small molecule agonists of the androgen receptor (AR) signaling pathway in the presence of an antagonist (AID 1259381; calls by dose curve; note: nearly all actives have a fitted effect of over 15% in size; note: potency is the fitted concentration of half-maximal effect)
# Sequence of Androgen receptor (Homo sapiens) (P10275 whole entry, looked up): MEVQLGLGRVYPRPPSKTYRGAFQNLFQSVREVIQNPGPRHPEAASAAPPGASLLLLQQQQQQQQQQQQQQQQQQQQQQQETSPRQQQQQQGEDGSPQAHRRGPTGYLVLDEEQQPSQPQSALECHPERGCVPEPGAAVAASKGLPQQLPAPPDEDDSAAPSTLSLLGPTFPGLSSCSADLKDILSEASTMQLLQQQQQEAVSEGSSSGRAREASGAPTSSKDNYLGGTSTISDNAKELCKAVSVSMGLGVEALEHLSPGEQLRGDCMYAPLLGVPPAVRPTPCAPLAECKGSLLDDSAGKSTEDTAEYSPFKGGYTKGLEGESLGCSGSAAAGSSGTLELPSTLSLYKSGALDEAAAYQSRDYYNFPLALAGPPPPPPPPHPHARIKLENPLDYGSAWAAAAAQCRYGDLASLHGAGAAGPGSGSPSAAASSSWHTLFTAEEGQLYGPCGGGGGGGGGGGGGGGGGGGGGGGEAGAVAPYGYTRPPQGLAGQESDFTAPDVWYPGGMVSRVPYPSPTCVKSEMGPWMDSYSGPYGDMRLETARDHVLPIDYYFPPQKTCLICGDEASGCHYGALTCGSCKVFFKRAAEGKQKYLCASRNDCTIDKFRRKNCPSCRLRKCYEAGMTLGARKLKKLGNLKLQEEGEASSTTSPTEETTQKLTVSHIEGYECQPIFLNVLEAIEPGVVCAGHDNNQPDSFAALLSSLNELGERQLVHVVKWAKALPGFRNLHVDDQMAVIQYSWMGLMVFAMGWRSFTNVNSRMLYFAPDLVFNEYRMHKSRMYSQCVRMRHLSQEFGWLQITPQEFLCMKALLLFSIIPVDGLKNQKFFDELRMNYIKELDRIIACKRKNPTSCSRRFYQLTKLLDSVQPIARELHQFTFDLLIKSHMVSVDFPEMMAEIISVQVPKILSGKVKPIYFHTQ
# How it was run: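 MDA-kb2 human breast carcinoma cells carrying an MMTV-luciferase reporter (AR- and GR-responsive) were treated with compounds at 15 concentrations plus 3.0uM final nilutamide for 16hr at 37C without CO2; luminescence was read after ONE-Glo addition.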
SMILES,Potency [1],Potency [2],Potency [3],Potency [4],outcome [5],outcome [6],outcome [7],Potency [8],Potency [9],outcome [10],outcome [11],outcome [12],outcome [13],outcome [14],outcome [15],outcome [16],Potency [17],Potency [18],Potency [19],Potency [20]
COc1ccc(CCC(C)=O)cc1,inactive,inactive,inactive,inactive,inactive,inactive,inactive,inactive,inactive,inactive,inactive,inactive,inactive,inactive,inactive,inactive,,,,
C=C(C)C(=O)OCC(C)C,619 nM (active) and inactive,inactive,,inactive,inactive,inactive,inactive,inactive,inactive,inactive,inactive,inactive,inactive,inactive,inactive,inactive,inactive,inactive,inactive,
NCCNCCN,inactive,inactive,inactive,,inactive,,,inactive,inactive,inactive,inactive,inactive,inactive,inactive,inactive,inactive,,,,
O=[N+]([O-])c1ccc2nc[nH]c2c1,inactive,inactive,inactive,inactive,inactive,inactive,inactive,inactive,inactive,inactive,inactive,inactive,inactive,inactive,inactive,inactive,inactive,inactive,,
C=Cc1ccc(C)cc1,inactive,inactive,inactive,inactive,inactive,inactive,inactive,inactive,inactive,inactive,inactive,inactive,inactive,inactive,inactive,inactive,inactive,,inactive,
CC(C)CC(=O)CC(C)CC(C)C (centres undefined),inactive,inactive,,inactive,inactive,inactive,inactive,inactive,inactive,inactive,inactive,inactive,inactive,inactive,inactive,inactive,inactive,,,inactive
C[C@]12CCC(=O)C=C1CC[C@@H]1[C@@H]2[C@@H](O)C[C@@]2(C)[C@H]1CC[C@]2(O)C(=O)CO,inactive,inactive,inactive,,inactive,inactive,inactive,inactive,30.9 µM (active),inactive,inactive,inactive,inactive,inactive,inactive,inactive,inactive,,,246 nM (active) and 150 nM (active)
CCOC(=O)c1ccc(N)cc1,inactive,inactive,,,inactive,inactive,inactive,inactive,inactive,inactive,inactive,inactive,inactive,inactive,inactive,inactive,inactive,,,
CNC(=S)N(C)C,inactive,inactive,,,inactive,,,inactive,inactive,inactive,inactive,inactive,inactive,inactive,,,inactive,inactive,inactive,
CC(C)(C#N)c1cc(Cn2cncn2)cc(C(C)(C)C#N)c1,inactive,inactive,,inactive,inactive,,,inactive,inactive,inactive,inactive,inactive,inactive,inactive,,,inactive,,,
COCCOC(=O)c1ccccc1C(=O)OCCOC,inactive,inactive,inactive,inactive,inactive,inactive,inactive,inactive,inactive,inactive,inactive,inactive,inactive,inactive,inactive,inactive,inactive,,inactive,
CCCCCCCO,inactive,inactive,inactive,,inactive,inactive,inactive,inactive,inactive,inactive,inactive,inactive,inactive,inactive,inactive,inactive,inactive,inactive,inactive,
N#Cc1ccccc1,inactive,inactive,inactive,,inactive,inactive,inactive,inactive,inactive,inactive,inactive,inactive,inactive,inactive,inactive,inactive,inactive,,,
CCCCCCCCCCCC(=O)OC,inactive,inactive,inactive,,inactive,inactive,inactive,inactive,inactive,inactive,inactive,inactive,inactive,inactive,inactive,inactive,inactive,inactive,inactive,
CCO[Si](CCC#N)(OCC)OCC,inactive,inactive,inactive,,inactive,,,inactive,inactive,inactive,inactive,inactive,inactive,inactive,inactive,inactive,,inactive,,
OCc1ccccc1,inactive,inactive,inactive,inactive,inactive,inactive,inactive,inactive,inactive,inactive,inactive,inactive,inactive,inactive,inactive,inactive,,inactive,,inactive
